# Compounds without any hit were thinned out: in the full panel of roughly 83,000, 20% have a hit.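 Results are percent growth after 48 hours of single-concentration exposure. 100 means growth as in untreated cells, lower positive values show inhibition; negative values down to -100 show cell death.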 Activity calls are given as the source filed them. Rule for the calls: active = growth percent below 10; inactive = the rest.
# Test system: LOX IMVI melanoma
# Test: NCI-60 one-dose screen, 48 h (100 = growth as untreated, 0 = no growth, -100 = all killed)
# Conditions: 10 µM
row,SMILES,growth
1,NC1=NC(c2ccccc2Cl)N=C(Nc2nn[nH]n2)N1 (centres undefined),94.2% (inactive)
2,CC(=O)Nc1ccc(-c2cn(-c3cccc(C(=O)Nc4ccc(Cl)c(C(F)(F)F)c4)c3)nn2)cn1,-90.8% (active)
3,CC(C)Sc1nc(NC2CC2)c(C#N)c(-c2ccccc2)n1,80.2% (inactive)
4,O=C1CCC(N2Cc3cc(CC(=O)Nc4ccc(N5CCCCC5)cc4)ccc3C2=O)C(=O)N1 (centres undefined),105% (inactive)
5,N#Cc1c(Cl)nc(SCc2ccc(F)cc2)nc1-c1ccc(F)cc1,90.2% (inactive)
6,Cc1ccc(C(=O)N/C(=C2/OCCN2C)[P+](c2ccccc2)(c2ccccc2)c2ccccc2)cc1,44.8% (inactive)
7,Cc1ccc(C(=O)NNC(=O)CSc2nc3ccccc3c(=O)[nH]2)cc1,96.3% (inactive)
8,Cc1ccc2nc(-c3ccc(-c4nnc(SCC(=O)Nc5ccc(Br)cc5)o4)cc3)[nH]c2c1,-12.7% (active)
9,CN1C/C(=C\c2ccc(O)cc2O)c2[o+]c3cc(O)ccc3cc2C1,-66.7% (active)
10,COc1ccc2[nH]cc(/C=N/Nc3ccc(Br)cn3)c2c1,7.7% (active)
11,CCCS(=O)(=O)c1oc(-c2ccc(F)cc2)nc1S(=O)(=O)c1ccc(F)cc1,-100% (active)
12,COC[C@@H](CC(C)C)N=C1NC(=O)/C(=C/c2ccc3ncoc3c2)N1,6.76% (active)
13,CC(C)C(=O)Nc1ccc(C(=O)NC(=S)Nc2ccc(C(=O)O)cc2)cc1,101% (inactive)
14,Cc1ccc(C(=O)NCCCNc2nc(Nc3ccc(N4CCN(C)CC4)cc3)nc3ccsc23)cc1,-22.6% (active)
15,CC(=O)Nc1nc(-c2ccc(N3CCN(C)CC3)c(NS(=O)(=O)c3cccc4c(N(C)C)cccc34)c2)cs1,-35.6% (active)
16,S=c1nc(-c2ccccc2)cc(-c2cc3ccccc3nc2Cl)[nH]1,44.9% (inactive)
17,O=C(/C=C/Nc1ccc(F)cc1F)c1ccc2c(c1)Nc1ccccc1S2,65.9% (inactive)
18,Cc1ccc(-c2nc(Nc3ccccc3C(=O)O)c3ccccc3n2)cc1,8.57% (active)
19,COc1ccc(C(=O)/C=C/c2cc(C(F)(F)F)cc(C(F)(F)F)c2)cc1S(N)(=O)=O,-100% (active)

row,SMILES,growth
1,COc1ccc(-c2cc(C(=O)N=Nc3c(O)[nH]c4ccccc34)c3ccccc3n2)cc1,-73.6% (active)
2,CS(=O)(=O)Nc1ccc(-c2ccc3c(c2)ncn3-c2ccc(NC(=O)Nc3ccc(Cl)c(C(F)(F)F)c3)cc2)cc1,-97% (active)
3,O=C(Nc1nc2ccc([N+](=O)[O-])cc2s1)Nc1ccccc1I,9.2% (active)
4,Clc1ccc2c(N/N=C/c3c[nH]c4ccc(Br)cc34)ccnc2c1,-77.7% (active)
5,N#Cc1ccc(-c2nn(-c3ccc(C(=O)O)cc3)cc2CNc2cc(Cl)cc(Cl)c2)cc1,7.12% (active)
6,COc1ccc2[nH]c(=O)c(CSc3ccc(Nc4nccc(-c5ccc(Cl)cc5)n4)cc3)cc2c1,89% (inactive)
7,O=C1c2ccccc2C(=O)c2c1c(C(=O)c1ccc(Cl)cc1)n1c2ccc2c3ccccc3ccc21,90.2% (inactive)
8,Cc1ccc(CSc2nc(-c3ccc(F)cc3)c(C#N)c(=O)[nH]2)cc1,95.6% (inactive)
9,CCCCCc1ccc(S(=O)(=O)N(C(C)=O)c2cc(-c3csc(N(C)C(C)=O)n3)ccc2N2CCN(C)CC2)cc1,-99.8% (active)
10,O=C(c1ccc([N+](=O)[O-])c([N+](=O)[O-])c1O)n1[nH]c(=O)c2ccccc2c1=O,56.6% (inactive)
11,COC[C@@H](CC(C)C)N=C1NC(=O)/C(=C/c2ccc3ncsc3c2)N1,0.514% (active)
12,O=C1Nc2cc(Cl)ccc2/C1=C/c1cccc(OCc2ccccc2)c1,-82.6% (active)
13,CN1CCN(c2ccc(C(=O)/C=C/c3cc(C(F)(F)F)ccc3Cl)cc2)CC1,-100% (active)
14,O=C(Cn1nc(-c2ccccc2)ccc1=O)NN1C(=O)c2ccccc2C1=O,92.7% (inactive)
15,O=C(Nc1ccncc1)c1ccc(-n2c(=O)[nH]c3ccccc3c2=O)cc1,83.9% (inactive)
16,O=C1N/C(=N\c2nccs2)S/C1=C\c1cccs1,8.62% (active)
17,COc1cc2c3c(n(CCCn4ccnc4)c(=O)c2cc1OC)-c1nc2c(cc1C3=O)OCO2,0.388% (active)
18,CN(C)c1cccc2c(S(=O)(=O)Nc3cccc(-c4csc(NC(=O)CCCCCN5CCN(c6cc7c(cc6F)C(=O)N(C6CCC(=O)NC6=O)C7=O)CC5)n4)c3)cccc12 (centres undefined),91.8% (inactive)

# Test system: SK-MEL-28 melanoma
# Test: as above
# Conditions: 10 µM
row,SMILES,growth
1,NC1=NC(c2ccccc2Cl)N=C(Nc2nn[nH]n2)N1 (centres undefined),124% (inactive)
2,CC(=O)Nc1ccc(-c2cn(-c3cccc(C(=O)Nc4ccc(Cl)c(C(F)(F)F)c4)c3)nn2)cn1,-80.6% (active)
3,CC(C)Sc1nc(NC2CC2)c(C#N)c(-c2ccccc2)n1,110% (inactive)
4,O=C1CCC(N2Cc3cc(CC(=O)Nc4ccc(N5CCCCC5)cc4)ccc3C2=O)C(=O)N1 (centres undefined),76.4% (inactive)
5,N#Cc1c(Cl)nc(SCc2ccc(F)cc2)nc1-c1ccc(F)cc1,104% (inactive)
6,Cc1ccc(C(=O)N/C(=C2/OCCN2C)[P+](c2ccccc2)(c2ccccc2)c2ccccc2)cc1,72.2% (inactive)
7,Cc1ccc(C(=O)NNC(=O)CSc2nc3ccccc3c(=O)[nH]2)cc1,104% (inactive)
8,Cc1ccc2nc(-c3ccc(-c4nnc(SCC(=O)Nc5ccc(Br)cc5)o4)cc3)[nH]c2c1,92.4% (inactive)
9,CN1C/C(=C\c2ccc(O)cc2O)c2[o+]c3cc(O)ccc3cc2C1,17.3% (inactive)
10,COc1ccc2[nH]cc(/C=N/Nc3ccc(Br)cn3)c2c1,61.5% (inactive)
11,CCCS(=O)(=O)c1oc(-c2ccc(F)cc2)nc1S(=O)(=O)c1ccc(F)cc1,-98.7% (active)
12,COC[C@@H](CC(C)C)N=C1NC(=O)/C(=C/c2ccc3ncoc3c2)N1,0.832% (active)
13,CC(C)C(=O)Nc1ccc(C(=O)NC(=S)Nc2ccc(C(=O)O)cc2)cc1,102% (inactive)
14,Cc1ccc(C(=O)NCCCNc2nc(Nc3ccc(N4CCN(C)CC4)cc3)nc3ccsc23)cc1,-70.3% (active)
15,CC(=O)Nc1nc(-c2ccc(N3CCN(C)CC3)c(NS(=O)(=O)c3cccc4c(N(C)C)cccc34)c2)cs1,-80.1% (active)
16,S=c1nc(-c2ccccc2)cc(-c2cc3ccccc3nc2Cl)[nH]1,65.2% (inactive)
17,O=C(/C=C/Nc1ccc(F)cc1F)c1ccc2c(c1)Nc1ccccc1S2,79.2% (inactive)
18,Cc1ccc(-c2nc(Nc3ccccc3C(=O)O)c3ccccc3n2)cc1,28.8% (inactive)
19,COc1ccc(C(=O)/C=C/c2cc(C(F)(F)F)cc(C(F)(F)F)c2)cc1S(N)(=O)=O,-98.2% (active)

row,SMILES,growth
1,COc1ccc(-c2cc(C(=O)N=Nc3c(O)[nH]c4ccccc34)c3ccccc3n2)cc1,-41% (active)
2,CS(=O)(=O)Nc1ccc(-c2ccc3c(c2)ncn3-c2ccc(NC(=O)Nc3ccc(Cl)c(C(F)(F)F)c3)cc2)cc1,-78.1% (active)
3,O=C(Nc1nc2ccc([N+](=O)[O-])cc2s1)Nc1ccccc1I,15.8% (inactive)
4,Clc1ccc2c(N/N=C/c3c[nH]c4ccc(Br)cc34)ccnc2c1,-98.5% (active)
5,N#Cc1ccc(-c2nn(-c3ccc(C(=O)O)cc3)cc2CNc2cc(Cl)cc(Cl)c2)cc1,18.1% (inactive)
6,COc1ccc2[nH]c(=O)c(CSc3ccc(Nc4nccc(-c5ccc(Cl)cc5)n4)cc3)cc2c1,109% (inactive)
7,O=C1c2ccccc2C(=O)c2c1c(C(=O)c1ccc(Cl)cc1)n1c2ccc2c3ccccc3ccc21,108% (inactive)
8,Cc1ccc(CSc2nc(-c3ccc(F)cc3)c(C#N)c(=O)[nH]2)cc1,111% (inactive)
9,CCCCCc1ccc(S(=O)(=O)N(C(C)=O)c2cc(-c3csc(N(C)C(C)=O)n3)ccc2N2CCN(C)CC2)cc1,-94.3% (active)
10,O=C(c1ccc([N+](=O)[O-])c([N+](=O)[O-])c1O)n1[nH]c(=O)c2ccccc2c1=O,92.7% (inactive)
11,COC[C@@H](CC(C)C)N=C1NC(=O)/C(=C/c2ccc3ncsc3c2)N1,0.97% (active)
12,O=C1Nc2cc(Cl)ccc2/C1=C/c1cccc(OCc2ccccc2)c1,4.09% (active)
13,CN1CCN(c2ccc(C(=O)/C=C/c3cc(C(F)(F)F)ccc3Cl)cc2)CC1,-97.6% (active)
14,O=C(Cn1nc(-c2ccccc2)ccc1=O)NN1C(=O)c2ccccc2C1=O,108% (inactive)
15,O=C(Nc1ccncc1)c1ccc(-n2c(=O)[nH]c3ccccc3c2=O)cc1,104% (inactive)
16,O=C1N/C(=N\c2nccs2)S/C1=C\c1cccs1,14.6% (inactive)
17,COc1cc2c3c(n(CCCn4ccnc4)c(=O)c2cc1OC)-c1nc2c(cc1C3=O)OCO2,80.9% (inactive)
18,CN(C)c1cccc2c(S(=O)(=O)Nc3cccc(-c4csc(NC(=O)CCCCCN5CCN(c6cc7c(cc6F)C(=O)N(C6CCC(=O)NC6=O)C7=O)CC5)n4)c3)cccc12 (centres undefined),104% (inactive)
